# Experimental data reported in the supplement of paper PMC6555819.
# How the values were obtained:
# Test in all cases: PBM binding z-score (relative to random genomic background probes); higher = stronger binding; sequences stand for … in GC…GCGATTGACAGCGTAGAATGAAGG
# [1] = tested on: PPARg:RXRa DBDmut IVT, anti-RXR (DBD mutation: RXRa K156A/R161A, NR concentration 270 nM, RXRa partner concentration 90 nM)
# Method in brief: (§1)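 Antibodies against each partner of ligand-free nuclear receptor dimers (one per run) detected binding on custom Agilent 4×180K protein-binding microarrays after 1 h incubation. The double-stranded probes had 34-nt variable regions carrying direct-repeat seeds, single-nucleotide variants, half-site ablations and random human genomic background sequences. Binding z-scores, from regression-normalized fluorescence, use the random background probes as reference.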
# [2] = tested on: PPARg:RXRa IVT, anti-PPARg (NR concentration 270 nM, RXRa partner concentration 90 nM)
# Method in brief: as §1
# [3] = tested on: PPARg DBDmut:RXRa IVT, anti-PPARg (DBD mutation: PPARg1 K132A/R137A, NR concentration 270 nM, RXRa partner concentration 90 nM)
# Method in brief: as §1
# [4] = tested on: PPARg DBDmut IVT, anti-PPARg (DBD mutation: PPARg1 K132A/R137A, NR concentration 270 nM)
# Method in brief: as §1
# [5] = tested on: PPARg homodimer (NR concentration 180 nM)
# Method in brief: as §1
# [6] = tested on: PXR:RXRa (NR concentration 270 nM, RXRa partner concentration 90 nM)
# Method in brief: as §1
# [7] = tested on: PXR homodimer (NR concentration 270 nM)
# Method in brief: as §1
# [8] = tested on: RARa:RXR (NR concentration 270 nM, RXRa partner concentration 90 nM)
# Method in brief: as §1
# [9] = tested on: RARa homodimer (NR concentration 270 nM)
# Method in brief: as §1
# [10] = tested on: RARb:RXRa (NR concentration 270 nM, RXRa partner concentration 90 nM)
# Method in brief: as §1
Sequence,PBM binding z-score [1],PBM binding z-score [2],PBM binding z-score [3],PBM binding z-score [4],PBM binding z-score [5],PBM binding z-score [6],PBM binding z-score [7],PBM binding z-score [8],PBM binding z-score [9],PBM binding z-score [10]
CAAACTAGGTGAAAGGTCAAAGTCGAGCCAACCA,8.64,9.19,5.27,2.48,8.98,6.14,1.76,8,3.76,5.05
CATACTAGGTCACCGGAAGGTCAAAGTCCGCATG,7.07,8.03,4.35,1.99,7.45,5.88,2.1,7.25,2.75,5.21
ATCTCAAGGTAAAAGTTCAGTGAATCCCGAGGAT,-0.133,1.48,0.958,1.4,0.853,2.03,1.43,2.15,0.0495,2.62
CAAACTAGGTCACAGAAGTCAAAGTCCGTGCGTA,8.28,9.03,4.57,2.37,2.34,2.34,0.405,3.34,0.949,4.35
ACTGGCAGGCCAAGGGTCACTCAAGATTAGTCCG,-0.446,2.2,-0.302,-0.62,1.74,2.97,-0.0528,3.8,-0.0207,3.4
CCGACTGGGGCAAAGGTTACCAGACTCAGTACGA,4.51,5.88,-0.692,-1.09,0.726,2.48,-0.264,3.64,-0.558,2.66
GCGACTGGGGCACCAGCAGGTTACCATAACTTAA,4.23,4.22,-0.601,-0.596,-0.202,0.0556,-0.64,0.555,-0.588,1.05
CCGACTGGGGCAAGGTTACCATGACGCACAGCCA,2.69,3.49,-0.7,-0.368,0.811,0.221,-0.439,0.851,-0.183,1.62
CAAACTAGGTCACCGGAACGTCAAAGTCCGCATG,8.6,8.71,3.6,1.58,2.42,1.83,0.254,2.67,0.352,4.31
TCTCGGAGGACACGAAAGGTCAGACCTCGACATC,1.73,1.54,0.0109,-0.512,2.48,4.1,0.547,4.15,1.09,4.28
TCTTGTAGATCCATAGAGGTTAAGAAAGTGCGCT,1.15,0.128,1.1,0.975,0.227,2.66,0.0814,1.35,0.858,0.837
GCTAGCAGGACATTTGGGTCACTCAATGACGGGC,1.29,2.12,-1.17,-1.5,-0.156,0.607,0.862,0.611,-0.875,1.16
TCTGCTAGGTCAGTTGGTCAGCTTACGAGCTGCC,2.73,3.32,0.732,-0.0451,-0.25,0.13,-0.847,0.661,-0.758,3.36
GATACAGGGTCAGCTAGAGGCCAGAGTCTGGAAA,1.42,2.41,-0.329,-0.829,2.68,3.16,-0.43,4.74,0.22,4.16
CCTGCTGGGCCAAAAAGGTCATTGATGCCGATAA,0.633,1.32,-0.602,-0.914,3.24,4.99,3.34,5.41,0.138,3.89
ACTCGGAGGACAAAGGTTAGAGCTACGCCAGTGA,0.161,1.72,-0.577,-0.0683,1.1,0.7,0.168,1.46,0.397,2.23
CAGCCTAGGTCAGCGCCAGTATAGGAGGAACGTT,1.84,1.37,-1.15,-0.469,0.899,0.373,-0.685,1.15,-0.632,3.71
CCTATTAGTTGACCATAAGGGCAACCTAAGCTCG,0.374,0.836,0.365,0.874,1.32,0.876,0.98,1.49,2.27,1.57
TCTGCTAGGTCAACGATAGTCAGCTAATCTGCTA,4.19,4.2,0.616,0.703,0.481,1.31,-0.482,1.98,-0.872,3.99
CTCGAAAGGTCGTGCTCAGGTCAGTATACCAAAC,1.1,2.14,1.37,1.38,3.94,5.57,1.25,6.37,0.951,4.41
TCTTGTAGATCTATAGAGGTTAAGAAAGTGCGCT,1.2,0.683,0.144,0.174,0.213,2.66,-0.0488,1.63,0.178,0.906
CCTTACGGGTCAAGGTTATAGGACGGGTGGTACG,1.92,3.64,0.411,-0.184,2.15,3.39,0.631,4.15,0.493,4.13
CCGAATAGGTTATGGGGCATTCAGGCAACGGTGA,1.26,1.71,-0.226,-0.668,0.678,0.141,-0.0555,0.892,0.0562,1.27
